The target of test [1] is T1, Ephrin type-B receptor 2 (Homo sapiens) (UniProt P29323).
T1 sequence (whole entry): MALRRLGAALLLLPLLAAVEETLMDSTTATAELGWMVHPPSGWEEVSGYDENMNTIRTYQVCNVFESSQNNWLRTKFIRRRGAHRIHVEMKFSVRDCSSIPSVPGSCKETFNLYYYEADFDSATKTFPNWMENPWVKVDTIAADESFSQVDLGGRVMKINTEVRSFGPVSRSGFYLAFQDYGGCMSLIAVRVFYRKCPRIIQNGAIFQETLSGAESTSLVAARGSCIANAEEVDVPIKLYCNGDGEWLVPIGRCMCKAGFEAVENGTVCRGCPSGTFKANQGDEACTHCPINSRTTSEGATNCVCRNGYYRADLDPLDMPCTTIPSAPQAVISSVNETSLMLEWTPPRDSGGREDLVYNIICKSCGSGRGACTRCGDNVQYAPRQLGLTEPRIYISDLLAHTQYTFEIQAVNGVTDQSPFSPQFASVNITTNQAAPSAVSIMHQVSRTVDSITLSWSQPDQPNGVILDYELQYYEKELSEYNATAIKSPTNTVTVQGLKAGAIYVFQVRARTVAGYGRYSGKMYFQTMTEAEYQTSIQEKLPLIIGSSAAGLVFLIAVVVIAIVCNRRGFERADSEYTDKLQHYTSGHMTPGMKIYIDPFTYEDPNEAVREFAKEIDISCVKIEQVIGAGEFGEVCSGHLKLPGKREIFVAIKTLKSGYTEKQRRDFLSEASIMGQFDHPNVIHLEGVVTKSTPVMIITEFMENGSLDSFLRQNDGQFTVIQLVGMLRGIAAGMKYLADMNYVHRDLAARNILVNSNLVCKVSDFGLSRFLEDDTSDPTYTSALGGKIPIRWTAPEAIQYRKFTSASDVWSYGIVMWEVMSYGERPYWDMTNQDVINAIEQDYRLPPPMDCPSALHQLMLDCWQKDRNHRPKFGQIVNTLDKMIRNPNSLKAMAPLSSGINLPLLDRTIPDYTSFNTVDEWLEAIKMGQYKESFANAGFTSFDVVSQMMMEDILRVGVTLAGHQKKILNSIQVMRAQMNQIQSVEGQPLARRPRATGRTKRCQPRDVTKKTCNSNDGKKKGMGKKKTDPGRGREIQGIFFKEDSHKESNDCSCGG
Particulars: at 1 µM.

The target in test [2] is T2, Ephrin type-B receptor 3 (Homo sapiens) (UniProt P54753).
T2 sequence (whole entry): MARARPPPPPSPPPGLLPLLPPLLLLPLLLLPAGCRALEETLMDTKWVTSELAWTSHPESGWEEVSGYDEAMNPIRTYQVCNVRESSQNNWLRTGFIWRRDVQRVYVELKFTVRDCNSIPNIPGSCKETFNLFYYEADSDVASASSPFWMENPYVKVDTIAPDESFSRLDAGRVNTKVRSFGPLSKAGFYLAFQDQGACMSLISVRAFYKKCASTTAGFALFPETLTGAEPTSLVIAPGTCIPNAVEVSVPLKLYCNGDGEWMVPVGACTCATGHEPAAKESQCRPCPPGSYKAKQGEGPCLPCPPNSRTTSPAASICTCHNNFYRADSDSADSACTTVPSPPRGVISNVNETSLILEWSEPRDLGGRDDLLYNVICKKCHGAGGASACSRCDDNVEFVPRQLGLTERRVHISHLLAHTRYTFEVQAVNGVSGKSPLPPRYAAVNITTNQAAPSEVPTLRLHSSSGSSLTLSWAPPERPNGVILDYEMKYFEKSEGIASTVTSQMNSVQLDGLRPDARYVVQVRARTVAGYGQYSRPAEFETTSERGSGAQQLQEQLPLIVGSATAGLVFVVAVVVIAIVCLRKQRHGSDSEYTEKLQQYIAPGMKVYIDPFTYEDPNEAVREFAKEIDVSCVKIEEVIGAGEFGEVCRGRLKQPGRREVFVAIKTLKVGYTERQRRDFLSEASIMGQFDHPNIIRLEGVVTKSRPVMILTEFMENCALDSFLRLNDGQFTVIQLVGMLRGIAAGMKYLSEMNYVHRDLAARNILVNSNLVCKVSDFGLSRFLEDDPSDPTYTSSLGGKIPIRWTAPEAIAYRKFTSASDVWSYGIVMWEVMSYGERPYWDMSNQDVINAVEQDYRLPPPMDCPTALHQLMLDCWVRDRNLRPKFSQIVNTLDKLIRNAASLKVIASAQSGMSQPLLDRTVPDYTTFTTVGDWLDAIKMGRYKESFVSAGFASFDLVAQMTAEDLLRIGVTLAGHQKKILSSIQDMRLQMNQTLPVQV
Particulars: at 0.1 µM.

Test [3] addresses T2, Ephrin type-B receptor 3 (Homo sapiens). Particulars: at 1 µM.
The target of test [4] is T3, Ephrin type-B receptor 4 (Homo sapiens) (UniProt P54760).
T3 sequence (whole entry): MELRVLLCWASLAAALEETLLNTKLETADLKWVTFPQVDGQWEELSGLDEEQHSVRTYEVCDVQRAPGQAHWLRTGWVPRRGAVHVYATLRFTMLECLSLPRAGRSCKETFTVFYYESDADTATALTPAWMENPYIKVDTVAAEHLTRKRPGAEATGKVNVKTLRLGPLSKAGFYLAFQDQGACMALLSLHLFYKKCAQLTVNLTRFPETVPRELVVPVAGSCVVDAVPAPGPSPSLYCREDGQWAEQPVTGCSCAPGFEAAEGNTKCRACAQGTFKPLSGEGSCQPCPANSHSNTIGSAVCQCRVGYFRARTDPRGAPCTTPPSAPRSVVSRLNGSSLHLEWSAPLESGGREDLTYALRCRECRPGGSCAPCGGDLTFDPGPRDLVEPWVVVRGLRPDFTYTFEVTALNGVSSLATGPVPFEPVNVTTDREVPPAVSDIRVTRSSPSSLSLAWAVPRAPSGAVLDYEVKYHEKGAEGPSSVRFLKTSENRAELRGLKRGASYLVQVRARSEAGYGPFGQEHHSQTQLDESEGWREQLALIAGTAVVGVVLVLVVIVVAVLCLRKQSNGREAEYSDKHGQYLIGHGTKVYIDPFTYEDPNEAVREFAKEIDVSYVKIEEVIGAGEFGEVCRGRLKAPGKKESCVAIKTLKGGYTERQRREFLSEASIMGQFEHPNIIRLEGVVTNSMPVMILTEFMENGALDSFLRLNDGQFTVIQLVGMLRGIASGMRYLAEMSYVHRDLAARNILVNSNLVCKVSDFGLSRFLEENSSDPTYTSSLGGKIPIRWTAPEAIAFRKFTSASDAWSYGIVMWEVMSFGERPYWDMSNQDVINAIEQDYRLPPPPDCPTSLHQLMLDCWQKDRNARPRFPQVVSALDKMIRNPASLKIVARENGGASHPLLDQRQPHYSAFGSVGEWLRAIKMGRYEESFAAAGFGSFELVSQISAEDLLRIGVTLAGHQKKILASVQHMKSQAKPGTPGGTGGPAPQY
Particulars: at 0.1 µM.

Test [5] deals with T3, Ephrin type-B receptor 4 (Homo sapiens). Particulars: at 1 µM.
The target in test [6] is Receptor tyrosine-protein kinase erbB-2 (Homo sapiens) (UniProt P04626). Particulars: at 0.1 µM.
For test [7] the target is unchanged. Particulars: at 1 µM.
Test [8] concerns the target Receptor tyrosine-protein kinase erbB-4 (Homo sapiens) (UniProt Q15303). Particulars: at 0.1 µM.
Test [9] has the same target. Particulars: at 1 µM.
The target of test [10] is Tyrosine-protein kinase Fer (Homo sapiens) (UniProt P16591). Particulars: at 0.1 µM.
Test [11] has the same target. Particulars: at 1 µM.
The target of test [12] is Tyrosine-protein kinase Fes/Fps (Homo sapiens) (UniProt P07332). Particulars: at 0.1 µM.
Test [13] has the same target. Particulars: at 1 µM.
Test [14] deals with Fibroblast growth factor receptor 1 (Homo sapiens) (UniProt P11362). Particulars: at 0.1 µM.
Test [15] shares this target. Particulars: at 1 µM.
Test [16] concerns the target Fibroblast growth factor receptor 2 (Homo sapiens) (UniProt P21802). Particulars: at 0.1 µM.
Test [17] shares this target. Particulars: at 1 µM.
Test [18] addresses Fibroblast growth factor receptor 3 (Homo sapiens) (UniProt P22607). Particulars: at 0.1 µM.
The target is the same in test [19]. Particulars: at 1 µM.
Test [20] addresses Fibroblast growth factor receptor 4 (Homo sapiens) (UniProt P22455). Particulars: at 0.1 µM.

Fibroblast growth factor receptor 1 (Homo sapiens), sequence (P11362 22-822 limits assumed): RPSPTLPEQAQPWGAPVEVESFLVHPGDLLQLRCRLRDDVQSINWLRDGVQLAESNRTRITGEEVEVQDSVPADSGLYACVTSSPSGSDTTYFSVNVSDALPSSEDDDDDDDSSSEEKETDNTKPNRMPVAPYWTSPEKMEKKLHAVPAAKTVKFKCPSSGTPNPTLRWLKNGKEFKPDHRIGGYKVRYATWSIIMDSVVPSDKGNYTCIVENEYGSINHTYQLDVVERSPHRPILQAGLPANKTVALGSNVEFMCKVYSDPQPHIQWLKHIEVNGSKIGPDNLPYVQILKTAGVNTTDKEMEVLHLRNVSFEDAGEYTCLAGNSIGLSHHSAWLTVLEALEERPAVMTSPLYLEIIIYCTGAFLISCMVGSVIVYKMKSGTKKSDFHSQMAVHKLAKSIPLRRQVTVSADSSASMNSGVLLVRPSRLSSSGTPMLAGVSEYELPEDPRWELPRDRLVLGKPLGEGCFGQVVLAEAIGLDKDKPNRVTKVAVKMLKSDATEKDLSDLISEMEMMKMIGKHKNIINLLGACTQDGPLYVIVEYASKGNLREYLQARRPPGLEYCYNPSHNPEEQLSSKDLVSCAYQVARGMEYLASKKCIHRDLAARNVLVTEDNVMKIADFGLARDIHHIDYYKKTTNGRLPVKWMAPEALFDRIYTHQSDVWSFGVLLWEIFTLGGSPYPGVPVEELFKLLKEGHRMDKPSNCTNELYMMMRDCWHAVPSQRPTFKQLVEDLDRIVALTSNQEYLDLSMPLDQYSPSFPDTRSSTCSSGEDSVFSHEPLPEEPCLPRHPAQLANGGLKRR
Fibroblast growth factor receptor 3 (Homo sapiens), sequence (P22607 23-806 limits assumed): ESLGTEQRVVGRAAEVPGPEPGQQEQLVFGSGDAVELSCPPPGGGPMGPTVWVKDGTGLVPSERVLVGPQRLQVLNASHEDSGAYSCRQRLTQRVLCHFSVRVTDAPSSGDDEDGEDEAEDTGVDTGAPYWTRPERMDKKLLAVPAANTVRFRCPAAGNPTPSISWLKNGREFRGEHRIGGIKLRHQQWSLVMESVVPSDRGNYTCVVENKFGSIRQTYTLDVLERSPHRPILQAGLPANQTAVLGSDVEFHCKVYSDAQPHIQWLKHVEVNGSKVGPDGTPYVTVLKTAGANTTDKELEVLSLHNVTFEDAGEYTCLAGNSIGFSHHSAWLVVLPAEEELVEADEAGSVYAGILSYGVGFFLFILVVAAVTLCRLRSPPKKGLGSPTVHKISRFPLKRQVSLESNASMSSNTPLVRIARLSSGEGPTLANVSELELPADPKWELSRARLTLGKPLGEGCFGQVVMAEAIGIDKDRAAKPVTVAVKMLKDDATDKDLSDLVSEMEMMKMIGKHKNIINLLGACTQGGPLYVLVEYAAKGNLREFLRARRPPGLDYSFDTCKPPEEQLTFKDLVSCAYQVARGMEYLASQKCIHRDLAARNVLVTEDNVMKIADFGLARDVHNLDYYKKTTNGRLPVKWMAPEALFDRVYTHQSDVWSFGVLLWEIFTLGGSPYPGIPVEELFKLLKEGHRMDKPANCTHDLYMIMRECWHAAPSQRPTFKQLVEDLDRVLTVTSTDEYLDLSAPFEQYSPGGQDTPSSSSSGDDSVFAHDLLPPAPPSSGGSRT
Tyrosine-protein kinase Fer (Homo sapiens), sequence (P16591 whole entry, looked up): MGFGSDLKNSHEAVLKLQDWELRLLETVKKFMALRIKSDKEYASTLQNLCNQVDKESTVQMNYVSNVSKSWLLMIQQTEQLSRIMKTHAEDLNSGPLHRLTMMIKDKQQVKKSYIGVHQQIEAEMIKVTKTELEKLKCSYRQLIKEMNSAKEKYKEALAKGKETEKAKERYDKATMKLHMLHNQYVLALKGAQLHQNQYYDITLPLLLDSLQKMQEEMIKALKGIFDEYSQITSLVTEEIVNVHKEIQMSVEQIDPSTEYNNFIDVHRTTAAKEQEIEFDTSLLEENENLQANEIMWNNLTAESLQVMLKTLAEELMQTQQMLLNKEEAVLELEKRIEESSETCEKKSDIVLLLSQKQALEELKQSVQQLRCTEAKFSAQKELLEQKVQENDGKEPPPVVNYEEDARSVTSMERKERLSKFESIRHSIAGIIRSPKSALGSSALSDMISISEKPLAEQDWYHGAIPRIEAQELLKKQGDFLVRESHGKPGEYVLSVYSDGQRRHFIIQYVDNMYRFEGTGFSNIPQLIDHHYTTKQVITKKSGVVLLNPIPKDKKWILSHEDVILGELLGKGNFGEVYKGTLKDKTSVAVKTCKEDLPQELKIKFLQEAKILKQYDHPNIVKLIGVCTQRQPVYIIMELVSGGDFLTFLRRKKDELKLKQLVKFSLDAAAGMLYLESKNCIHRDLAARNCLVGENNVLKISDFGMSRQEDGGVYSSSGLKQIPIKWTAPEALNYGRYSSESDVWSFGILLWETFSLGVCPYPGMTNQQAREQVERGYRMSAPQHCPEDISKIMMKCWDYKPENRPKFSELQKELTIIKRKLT
Fibroblast growth factor receptor 4 (Homo sapiens), sequence (P22455 22-802 limits assumed): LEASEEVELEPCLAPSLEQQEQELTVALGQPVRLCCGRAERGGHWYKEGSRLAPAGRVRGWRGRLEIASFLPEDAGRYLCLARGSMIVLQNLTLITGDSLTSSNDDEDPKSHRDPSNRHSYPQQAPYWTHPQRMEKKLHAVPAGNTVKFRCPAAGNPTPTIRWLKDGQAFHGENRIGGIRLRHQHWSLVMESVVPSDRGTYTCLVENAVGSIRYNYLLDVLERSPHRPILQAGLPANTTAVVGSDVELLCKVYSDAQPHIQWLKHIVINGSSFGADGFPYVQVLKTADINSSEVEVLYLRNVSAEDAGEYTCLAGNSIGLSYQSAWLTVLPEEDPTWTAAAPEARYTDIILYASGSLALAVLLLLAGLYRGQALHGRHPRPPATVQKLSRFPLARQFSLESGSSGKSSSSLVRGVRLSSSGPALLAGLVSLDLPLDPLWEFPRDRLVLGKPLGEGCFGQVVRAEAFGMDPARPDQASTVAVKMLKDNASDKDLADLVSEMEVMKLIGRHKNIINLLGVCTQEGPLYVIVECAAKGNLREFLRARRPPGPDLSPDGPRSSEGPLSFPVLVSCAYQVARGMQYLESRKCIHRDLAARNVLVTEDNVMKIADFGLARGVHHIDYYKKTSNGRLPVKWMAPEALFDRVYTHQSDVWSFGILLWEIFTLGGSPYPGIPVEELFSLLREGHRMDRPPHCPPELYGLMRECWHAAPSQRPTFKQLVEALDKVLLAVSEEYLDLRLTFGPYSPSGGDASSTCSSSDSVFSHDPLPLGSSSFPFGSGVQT
Receptor tyrosine-protein kinase erbB-4 (Homo sapiens), sequence (Q15303 whole entry): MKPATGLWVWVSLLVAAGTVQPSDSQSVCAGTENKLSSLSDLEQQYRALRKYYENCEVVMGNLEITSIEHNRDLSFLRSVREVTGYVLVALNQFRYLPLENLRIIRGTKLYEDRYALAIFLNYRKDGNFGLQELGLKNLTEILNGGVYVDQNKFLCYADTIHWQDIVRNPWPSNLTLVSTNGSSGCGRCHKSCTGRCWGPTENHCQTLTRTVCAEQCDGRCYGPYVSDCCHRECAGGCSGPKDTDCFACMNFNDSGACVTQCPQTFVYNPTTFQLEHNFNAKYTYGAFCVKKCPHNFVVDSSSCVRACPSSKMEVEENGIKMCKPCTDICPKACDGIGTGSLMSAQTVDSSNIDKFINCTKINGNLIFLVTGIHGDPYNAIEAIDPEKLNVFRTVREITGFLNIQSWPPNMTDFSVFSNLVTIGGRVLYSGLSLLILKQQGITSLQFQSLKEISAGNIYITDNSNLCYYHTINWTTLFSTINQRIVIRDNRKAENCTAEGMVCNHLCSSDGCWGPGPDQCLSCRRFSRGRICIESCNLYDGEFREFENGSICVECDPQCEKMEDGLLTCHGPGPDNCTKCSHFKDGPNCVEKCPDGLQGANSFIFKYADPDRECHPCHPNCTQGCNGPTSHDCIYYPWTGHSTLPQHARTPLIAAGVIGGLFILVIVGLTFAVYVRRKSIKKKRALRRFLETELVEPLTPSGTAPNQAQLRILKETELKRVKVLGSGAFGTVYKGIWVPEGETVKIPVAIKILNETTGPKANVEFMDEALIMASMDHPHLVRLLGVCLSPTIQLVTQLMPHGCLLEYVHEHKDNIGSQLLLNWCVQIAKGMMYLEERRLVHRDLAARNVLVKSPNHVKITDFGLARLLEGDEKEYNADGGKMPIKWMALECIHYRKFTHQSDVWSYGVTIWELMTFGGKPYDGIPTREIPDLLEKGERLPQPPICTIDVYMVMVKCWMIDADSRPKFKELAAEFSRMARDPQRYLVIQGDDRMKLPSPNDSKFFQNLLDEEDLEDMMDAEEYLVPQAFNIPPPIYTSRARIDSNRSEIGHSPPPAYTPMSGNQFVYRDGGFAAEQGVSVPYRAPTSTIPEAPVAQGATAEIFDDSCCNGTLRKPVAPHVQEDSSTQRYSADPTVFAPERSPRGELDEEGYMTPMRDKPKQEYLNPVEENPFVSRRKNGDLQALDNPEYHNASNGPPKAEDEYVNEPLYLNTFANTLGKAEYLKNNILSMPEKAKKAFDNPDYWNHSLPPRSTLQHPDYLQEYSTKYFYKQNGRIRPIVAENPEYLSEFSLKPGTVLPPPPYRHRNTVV

What is called inhibition is the change of the read-out against control, counted positive when it falls. Regarding `COc1cc(N2CCN(C(C)C)CC2)ccc1Nc1nc(Nc2ccc(F)cc2C(N)=O)c2cc[nH]c2n1`, the inhibition in test [1] came out at 1.15%; in [2] it was 2.78%; in test [3] it was 2.03%; in test [4], 1.77%; in [5] it was 1.31%; in [6], 2.4%. Also, the inhibition in test [7] stood at 3.8%; in test [8], 35.2%; in test [9] it was 76.8%; in test [10], 62.8%; in test [11], 82.8%; in test [12], 39.9%. Besides, the inhibition worked out at 81.7% in test [13]; 6.98% in [14]; 2.33% in test [15]; 7.72% in [16]; 3.84% in [17]; 7.85% in [18]. The inhibition is 3.24% in [19] and 4.7% in test [20].
Take `CNC(=O)c1cc(-c2ccc(F)cc2)cc(-c2ccc(S(=O)(=O)N3CCCC3)cc2)c1N`: the inhibition in test [1] was determined as 5.41%; in test [2], 0.26%; in test [3] it was 3.7%; in test [4], 1.99%; in test [5], 2.03%; in test [6] it was 2.24%. For the same compound, the inhibition came to 7.8% in test [7]; 5.77% in test [8]; 10.4% in test [9]; 2.99% in test [10]; 2.21% in test [11]; 2.25% in test [12]. In addition, the inhibition in test [13] was found to be 1.64%; in test [14] it was 3.72%; in test [15], 5.1%; in test [16] it was 9.77%; in test [17] it was 5.71%; in test [18], 4.56%. For the same compound, the figures for the inhibition in test [19] and in [20] were 3.99% and 2.78%, respectively.
Consider `NC(=O)c1sc(-n2cnc3ccc(C(F)(F)F)cc32)cc1OCc1ccccc1Br`, for which the inhibition in test [1] was 7.8%; in [2], 7.23%; in test [3], 4.9%; in test [4], -1.54%; in [5], 0.48%; in test [6], 1.83%. Moreover, the inhibition was 1.49% in test [7]; 6.27% in [8]; 10.9% in test [9]; 2.63% in test [10]; 2.2% in [11]; 1.79% in [12]. Moreover, the inhibition in [13] came out at 2.43%; in [14], 4.99%; in test [15] it was 5.11%; in [16] it was 4.53%; in [17], 4.28%; in test [18], 5.08%. For the same compound, the inhibition turned out to be 3.54% in [19] and 4.08% in [20].
Regarding `[O-][S+]1CCN(Cc2ccc(-c3ccc4ncnc(Nc5ccc(OCc6cccc(F)c6)c(Cl)c5)c4c3)o2)CC1`, the inhibition worked out at 7.63% in test [1]; 3.69% in test [2]; 7.49% in test [3]; 2.75% in [4]; 4.27% in test [5]; 78.4% in test [6]. The inhibition turned out to be 79.9% in test [7]; 88.9% in test [8]; 91.3% in test [9]; 2.55% in test [10]; 4.93% in [11]; 5% in test [12]. For the same compound, the inhibition turned out to be 4.91% in test [13]; 3.95% in test [14]; 9.17% in test [15]; 7.74% in test [16]; 9.73% in test [17]; 8.06% in test [18]. For the same compound, the inhibition in test [19] came out at 7.32%; in test [20] it was 5.9%.
For the compound `CCn1c(-c2nonc2N)nc2ccccc21`, the inhibition in test [1] was found to be 10.1%; in [2], 5.49%; in test [3], 2.17%; in test [4], 1.03%; in test [5] it was 1.88%; in [6] it was 0.88%. The inhibition was -2.17% in test [7]; 12.3% in test [8]; 12.3% in test [9]; 5.9% in [10]; 8.61% in test [11]; 3.26% in test [12]. Further, the inhibition in test [13] came to 2.57%; in [14], 2.08%; in [15], 2.29%; in test [16], 0.75%; in [17] it was 4.22%; in test [18], 2.45%. The figures for the inhibition in test [19] and in test [20] were 2.35% and 0.05%, respectively.
With `CCN1CCC(CC(=O)Nc2n[nH]c3nnc(-c4cccc(F)c4F)cc23)CC1`, the inhibition in test [1] was 3.83%; in test [2], 2.04%; in test [3], 5.11%; in [4], -0.34%; in [5] it was 1.27%; in test [6], 2.4%. Besides, the inhibition in test [7] was 3.76%; in test [8], 3.77%; in test [9] it was 10.1%; in [10], -0.6%; in test [11], 1.74%; in test [12], 2.37%. For the same compound, the inhibition is 2.12% in test [13]; 0.21% in [14]; 0.41% in [15]; 0.64% in test [16]; 3.38% in test [17]; -1.19% in test [18]. The figures for the inhibition in [19] and in test [20] were 1.89% and 0.88%, respectively.
Turning to `CC1=C(C(=O)Nc2cc(Cl)c3[nH]ncc3c2)C(c2ccc(C(F)(F)F)cc2)CC(=O)N1` (stereo not given), the inhibition in test [1] was 6.01%; in test [2], 5.62%; in [3], 2.94%; in test [4], -1.21%; in [5], 0.29%; in test [6] it was 2.74%. Also, the inhibition worked out at 1.78% in test [7]; 11.9% in test [8]; 31.2% in [9]; 4.27% in [10]; 3.32% in test [11]; 2.07% in test [12]. For the same compound, the inhibition was 2.33% in test [13]; -0.25% in test [14]; 2.9% in test [15]; 3.38% in [16]; 3.56% in [17]; 9.2% in [18]. The inhibition in [19] turned out to be 3.77%; in [20], 2.42%.

Values taken from ChEMBL document CHEMBL1961873, “Compounds: GSK PKIS; Assays: Nanosyn kinase panel” (2012).
